Bioassay records from PubChem.
ABCB6 inh MLPCN – blocks the human ABCB6 transporter | K562-ABCB6 porphyrin accumulation, flow cytometry, 1 h; active compounds read low | fluorescence ratio to DMSO, % at 10 µM | actives 0.19% (n = 360,000) | AID 602162;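 active = fluorescence ratio to DMSO below 75%, the collection mean minus 3 SD; inconclusive = too few cells collected in the well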;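 also: signal is porphyrin accumulated inside mitochondria; lower ratio means ABCB6 inhibition with less porphyrin fluorescence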
Granule exo inh – blocks lytic granule exocytosis | inhibition, % at 10 µM | AID 651702 | actives 0.66% (n = 360,000) | TALL-104 LAMP-1 surface exposure, flow cytometry; cells stimulated with thapsigargin and PMA;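 active = inhibition above about 55%, limit read from the data; inconclusive = no clear call, values can overlap the other calls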
Myeloid diff MLP – promotes myeloid progenitor differentiation | AID 624256 | ER-HoxA9 myeloid progenitors, lysozyme-GFP differentiation, flow cytometry | actives 1% (n = 360,000) | calls only at 10 µM;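 active = normalized GFP-positive differentiation at or above the plate's own cutoff, the solvent-only control mean plus 3 SD; inconclusive = no clear call, values can overlap the other calls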;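 also: cells exposed to compound for four days before flow analysis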
Granule exo CP1 – blocks lytic granule exocytosis; shares compounds with Granule exo inh; TALL-104 cells, LAMP-1 externalization, flow cytometry; stimulated with PMA plus thapsigargin; inhibition, % at 10 µM; actives 11% (n = 1,500); in the data active = inhibition above about 60%
Numbers stand for hits; - = inactive; ? = inconclusive; . = not tested or not shown. Hits are enriched below; roughly 1.8% of the tested compounds scored in any of these assays.

SMILES | ABCB6 inh MLPCN | Granule exo inh | Myeloid diff MLP | Granule exo CP1
Cc1ccc(C)n1-c1nn(S(=O)(=O)c2ccccc2)c2cccc(F)c12 | - | 56.2 | - | -
CCOC(=O)C1(CCOc2ccccc2)CCN(Cc2ccc(OC)c(COC)c2)CC1 | - | 74 | - | -
COc1ccc(CCC(=O)OCC(=O)NCc2ccc3c(c2)OCO3)cc1 | - | - | - | .
Cc1ccc(NC(=O)C(C)OC(=O)COc2cccc(C(F)(F)F)c2)cc1 (stereo unspecified) | - | - | - | .
OC(CNCc1ccc(Cl)cc1)C(F)(F)F (stereo unspecified) | - | - | - | .
CN(C)CCC(=O)C(Cc1ccccc1)c1ccccc1 (stereo unspecified) | - | 97 | - | -
O=c1c2c3c(sc2nc(N2CCNCC2)n1CCc1ccccc1)CCCCC3 | - | 59.6 | - | -
O=C1CC(Cc2ccccc2)C(=O)N1CCc1ccc2c(c1)OCO2 (stereo unspecified) | - | 76 | - | -
CSc1nc(N)nc2c1ncn2Cc1ccccc1 | - | - | - | .
COC(=O)c1ccccc1NC(=O)c1cc2nc(C3CC3)cc(C(F)(F)F)n2n1 | - | - | - | .
COc1ccccc1CNc1nc(NC(C)C)nc2ccsc12 | - | - | - | .
O=C1NC[C@@H](CCCCN2C[C@H](Cc3ccc(O)cc3)N(CCc3ccc(O)cc3)C(=O)C2=O)N(CC2CCCCC2)C1=O | - | - | - | .
Cc1c(C(=O)OCC(=O)Nc2cccc(S(N)(=O)=O)c2)oc2c1ccc1ccccc12 | - | 88.0 | - | 93.0
Cc1ccc(S(=O)(=O)N2Cc3ccccc3CC2C(=O)NC(C)(C)C)cc1 (stereo unspecified) | - | - | - | .
O=C(O)c1ccc(Cl)c(S(=O)(=O)N(Cc2ccccc2)c2ccccc2)c1 | - | 62.6 | - | -
COC(=O)C1(C)NC(c2cccc(C)c2)C2C(=O)N(c3ccccc3)C(=O)C21 (stereo unspecified) | - | - | - | .
COc1ccc(C(=O)/C=C/c2cn(CC(O)CN3CCN(C)CC3)c3ccccc23)cc1OC (stereo unspecified) | - | - | - | .
CCN(Cc1ccccc1)S(=O)(=O)c1ccc(C(=O)N(CCCN(C)C)c2nc3cc4c(cc3s2)OCO4)cc1 | - | 66 | - | -
COC(=O)C1(C(=O)OC)C[C@H](c2ccc(OC)cc2)N(Cc2ccccc2OC)[C@@H]1c1ccccc1 | . | - | - | .
Cc1ccc(S(=O)(=O)N(CC(=O)NCc2ccccc2Cl)C(=O)N2CCN(C)CC2)cc1 | - | - | - | .
C[n+]1ccccc1/C=C/c1ccc(F)c(F)c1 | - | - | - | .
COC(=O)N1[C@H](C)C=C[C@]1(Cc1ccccc1)C(=O)OC | - | 57.2 | - | -
NC(=O)CCC(NS(=O)(=O)c1ccc(Cl)cc1)C(=O)NCc1ccc(Cl)cc1 (stereo unspecified) | - | - | - | .
Cc1cc(C)c(CN2CCN(C(=O)Cn3cnc4c(OCc5ccccc5)ncnc43)CC2)c(C)c1 | - | - | - | .
CCOC(=O)c1ccc(-n2c(N)c(C(=O)NCC3CCCO3)sc2=S)cc1 (stereo unspecified) | - | - | - | .
SMILES | ABCB6 inh MLPCN | Granule exo inh | Myeloid diff MLP | Granule exo CP1
CN(Cc1nc2ccccc2c(=O)[nH]1)C(=O)c1ccc(S(=O)(=O)N(C)C)cc1 | - | - | - | .
Cc1c(NC(=O)COc2cccc(Br)c2)c(=O)n(-c2ccccc2)n1C | - | 70 | - | -
Cc1ccc(CN2CC(N3CCN(C)CC3)CS2(=O)=O)cc1 (stereo unspecified) | - | - | - | .
COc1ccc(CC(CN)c2ccccc2)cc1 (stereo unspecified) | - | 58 | - | -
CCc1nc2c(OCCn3cccc3)cccn2c1N(C)C(=O)c1ccco1 | - | - | - | .
O=C(NCc1ccc(OC(F)(F)F)cc1)C12CN(Cc3ccccc3)CC1C(c1cccc([N+](=O)[O-])c1)=NO2 (stereo unspecified) | - | - | - | .
OCCN1CCN(c2cc(-c3ccc4ccccc4c3)nc3ccnn23)CC1 | - | 59 | - | -
O=C(c1ccc2c(=O)n3c(nc2c1)CCCCC3)N1CCN(c2ccc(F)cc2)CC1 | - | - | - | .
COc1cc(CNCCc2ccccc2)cc(Cl)c1OCc1ccccc1 | - | 98.8 | - | -
Cc1cc(C)c2sc(N(CCCN(C)C)C(=O)c3ccc(S(=O)(=O)N4CCc5ccccc5C4)cc3)nc2c1 | - | 56.4 | . | 62.6
COc1ccccc1-n1c(SCc2cc(=O)oc3cc(O)ccc23)nc2ccccc2c1=O | - | - | - | .
O=C(COC(=O)CNC(=O)c1cc(Cl)cc([N+](=O)[O-])c1)NC(=O)NCc1ccco1 | - | - | - | .
O=C(NC1CCN(Cc2ccccc2)CC1)c1ccccc1Cl | - | - | - | .
